Test [1] in a line: compounds binding Alexa647 anti-His antibody – biochemical, small-molecule microarray, 635 nm fluorescence, artefact control for SMM control protein annotation, primary screen (AID 1128).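 Also: score merges feature fluorescence with signal-to-noise for each printed compound spot.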 The settings on record: higher = more signal.
In test [2] the test system is Human papillomavirus type 1a E7 protein (residues 1-88). Description: HPV1a E7 small-molecule binders, primary screen, biochemical, small-molecule microarray, residues 1-88, 635 nm (AID 1129). To be noted: small-molecule microarray binding, fluorescence 635 nm; higher = more signal.
Test [3] deals with Focal adhesion kinase 1 (Homo sapiens) (UniProt Q05397). Description: PTK2 protein binding on printed compound slides – biochemical, small-molecule microarray, 635/667 nm fluorescence, BSA, DTT, primary screen (AID 1130).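 Also: composite of spot emission at 667 nm and signal to noise over triplicate slides.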 The settings on record: 635 nm fluorescence, higher = more signal.
Chain of Focal adhesion kinase 1 (Homo sapiens) (Q05397 whole entry, looked up): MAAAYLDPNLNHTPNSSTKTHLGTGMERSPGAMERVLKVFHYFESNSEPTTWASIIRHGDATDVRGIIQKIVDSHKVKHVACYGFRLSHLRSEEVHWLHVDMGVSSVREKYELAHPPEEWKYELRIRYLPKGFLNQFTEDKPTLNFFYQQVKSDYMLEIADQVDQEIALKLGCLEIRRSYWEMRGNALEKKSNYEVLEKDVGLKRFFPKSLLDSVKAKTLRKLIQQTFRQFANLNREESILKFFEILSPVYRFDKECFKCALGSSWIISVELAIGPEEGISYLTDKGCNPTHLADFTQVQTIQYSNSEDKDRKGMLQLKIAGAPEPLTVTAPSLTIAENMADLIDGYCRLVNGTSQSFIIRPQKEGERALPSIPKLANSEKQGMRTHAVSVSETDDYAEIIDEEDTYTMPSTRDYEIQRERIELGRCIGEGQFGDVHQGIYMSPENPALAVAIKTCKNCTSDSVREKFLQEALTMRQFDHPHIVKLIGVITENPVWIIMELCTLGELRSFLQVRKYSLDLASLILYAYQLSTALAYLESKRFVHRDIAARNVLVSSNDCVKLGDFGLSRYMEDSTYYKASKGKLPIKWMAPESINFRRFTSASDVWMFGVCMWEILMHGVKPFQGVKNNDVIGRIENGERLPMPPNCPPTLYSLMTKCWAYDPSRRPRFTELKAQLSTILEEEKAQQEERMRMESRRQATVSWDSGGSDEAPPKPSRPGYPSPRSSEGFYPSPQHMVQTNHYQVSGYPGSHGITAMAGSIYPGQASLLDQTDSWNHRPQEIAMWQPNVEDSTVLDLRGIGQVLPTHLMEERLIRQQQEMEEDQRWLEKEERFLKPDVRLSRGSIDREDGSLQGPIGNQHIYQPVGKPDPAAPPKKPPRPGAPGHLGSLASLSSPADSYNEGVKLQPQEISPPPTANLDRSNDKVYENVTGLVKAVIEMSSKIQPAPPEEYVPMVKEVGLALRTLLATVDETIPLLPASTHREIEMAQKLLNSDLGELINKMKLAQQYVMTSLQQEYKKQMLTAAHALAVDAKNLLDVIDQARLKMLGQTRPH
The test system of test [4] is Fibrinogen (Alexa647-labelled). Description: Alexa647-fibrinogen binding to printed small molecules – biochemical, small-molecule microarray, 635/667 nm fluorescence, artefact control for SMM control-protein annotation, profiling panel (AID 1131).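 Also: z-score merges 667 nm fluorescence with per-spot signal-to-noise over triplicate slides.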 The settings on record: fibrinogen-A647 binding fluorescence, higher = more signal.
For test [5], the target named is Follistatin (Homo sapiens) (UniProt P19883). The experiment in a line: FST protein binding to printed compounds – biochemical, small-molecule microarray, 635/667 nm fluorescence, primary screen (AID 1132). The settings on record: 635 nm fluorescence, higher = more signal.
Chain of Follistatin (Homo sapiens) (P19883 whole entry, looked up): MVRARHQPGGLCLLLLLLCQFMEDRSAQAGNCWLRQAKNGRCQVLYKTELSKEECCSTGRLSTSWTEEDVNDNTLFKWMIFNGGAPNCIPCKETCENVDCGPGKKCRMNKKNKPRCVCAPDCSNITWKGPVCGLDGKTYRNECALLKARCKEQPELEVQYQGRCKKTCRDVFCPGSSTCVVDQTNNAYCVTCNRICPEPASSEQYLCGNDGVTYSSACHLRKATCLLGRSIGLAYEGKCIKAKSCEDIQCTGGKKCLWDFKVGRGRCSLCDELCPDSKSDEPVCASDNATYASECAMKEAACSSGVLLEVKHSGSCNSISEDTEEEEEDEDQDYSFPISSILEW
Test [6] addresses Fibroblast growth factor 2 (Homo sapiens) (UniProt P09038). The experiment in a line: basic fibroblast growth factor binding to printed compounds – biochemical, small-molecule microarray, 635/667 nm fluorescence, primary screen (AID 1133). The settings on record: FGF2, fluorescence 635/667, higher = more signal.
Test [7] in a line: JC-1 mitochondrial potential readout, lung cancer cells – cell-based, A549, JC-1 fluorescence, basal, 24 h, 100 nL, profiling panel (AID 1138).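 Also: A549 lung adenocarcinoma cells under basal conditions with no added stimulus; test concentration not given here.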 The settings on record: higher = more signal.
The subject of test [8] is Lefty1. Description: Lefty1 protein binding to printed compounds – biochemical, small-molecule microarray, 635/667 nm fluorescence, primary screen (AID 1139). To be noted: fluorescence 635/667, higher = more signal.
Test [9] concerns wheat germ agglutinin (Triticum aestivum), Alexa647-labelled. The experiment in a line: Alexa647-WGA lectin binding to printed small molecules – biochemical, small-molecule microarray, 635/667 nm fluorescence, artefact control for SMM control-protein annotation, profiling panel (AID 1140).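 Also: score merges 667 nm feature emission with signal to noise over triplicate slides.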 The settings on record: WGA-A647 binding, 635 nm fluorescence, higher = more signal.
Test [10] deals with Luciferin 4-monooxygenase (Photinus pyralis) (UniProt P08659). The experiment in a line: inhibition of purified Photinus pyralis luciferase – biochemical, luminescence, purified enzyme, 2006 set, primary screen (AID 1141).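 Also: cell-free assay with purified firefly luciferase at 100 ng per well in PBS; test concentration not given here.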 To be noted: purified firefly luciferase, SteadyGlo luminescence, 30 min; higher = more signal, called active from +8 up or from −8 down.
Chain of Luciferin 4-monooxygenase (Photinus pyralis) (P08659 whole entry, looked up): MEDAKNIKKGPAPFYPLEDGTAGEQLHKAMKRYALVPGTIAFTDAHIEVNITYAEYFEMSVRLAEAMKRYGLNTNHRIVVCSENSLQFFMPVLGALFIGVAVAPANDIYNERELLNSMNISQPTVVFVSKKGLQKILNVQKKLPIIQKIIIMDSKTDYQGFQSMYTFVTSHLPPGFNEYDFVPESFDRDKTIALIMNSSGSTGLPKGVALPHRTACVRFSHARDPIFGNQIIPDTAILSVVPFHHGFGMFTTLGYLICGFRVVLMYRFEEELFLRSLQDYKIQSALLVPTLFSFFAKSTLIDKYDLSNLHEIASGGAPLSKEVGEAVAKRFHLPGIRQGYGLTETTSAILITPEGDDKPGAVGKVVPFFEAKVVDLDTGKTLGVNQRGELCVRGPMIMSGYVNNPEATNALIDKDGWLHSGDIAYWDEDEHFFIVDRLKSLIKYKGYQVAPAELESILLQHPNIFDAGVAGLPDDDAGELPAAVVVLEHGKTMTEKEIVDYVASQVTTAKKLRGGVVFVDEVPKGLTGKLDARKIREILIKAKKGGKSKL
Test [11] has as its system Wnt5a (protein binding on small-molecule microarray). Description: small molecules binding Wnt5a protein – biophysical, small-molecule microarray, 635/667 nm fluorescence, primary screen (AID 1142).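 Also: fluorescence read at 667 nm with signal to noise per printed feature.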 To be noted: 635 nm fluorescence, higher = more signal.
Test [12] can be described thus: ATP-based viability of Huh7 replicon cells – cell-based, CellTiter-Glo luminescence, basal, 48 h, cytotoxicity control for HCV replication inhibitor project, primary screen (AID 1143).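 Also: Huh7 hepatoma cells carrying a hepatitis C replication reporter with no stimulus; test concentration not given here.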 The settings on record: higher = more signal, called active from +8 up or from −8 down. A general note: In antiviral work, replicon cells carry a viral genome segment that copies itself.

Test [13] can be described thus: Pseudomonas biofilm growth suppression – PAO1 strain, BacTiter-Glo luminescence, LB-PBS, primary screen (AID 1144). To be noted: P. aeruginosa PAO1 biofilm, 12 h, higher = more signal.
The nature of test [14]: basal CRE-LacZ reporter activity in PC12 – cell-based, unstimulated, primary screen (AID 1145). The settings on record: no forskolin, luminescence, 4.5 h, higher = more signal, called active from +8 up or from −8 down.
Test [15] in a line: forskolin-driven CRE-LacZ activity in PC12 – cell-based, CRE-LacZ reporter, forskolin-stimulated, primary screen (AID 1146).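 Also: PC12 cells with 6xCRE LacZ reporter stimulated by forskolin 10 µM; beta-galactosidase reporter signal reflecting CREB driven transcription.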 To be noted: luminescence, 4.5 h, higher = more signal, called active from +8 up or from −8 down.
For test [16], the target named is Streptavidin (Streptomyces avidinii) (UniProt P22629). The experiment in a line: compounds binding control protein streptavidin – biophysical, small-molecule microarray, 635/667 nm fluorescence, artefact control for SMM compound annotation, primary screen (AID 1147).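 Also: signal reflects streptavidin binding to arrayed compounds as a control protein.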 The settings on record: higher = more signal.
Chain of Streptavidin (Streptomyces avidinii) (P22629 whole entry, looked up): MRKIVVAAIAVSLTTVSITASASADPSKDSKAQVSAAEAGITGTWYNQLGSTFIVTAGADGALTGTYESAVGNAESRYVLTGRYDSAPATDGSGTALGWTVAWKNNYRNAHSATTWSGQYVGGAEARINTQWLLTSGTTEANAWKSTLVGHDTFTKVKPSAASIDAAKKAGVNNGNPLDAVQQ
The nature of test [17]: probe aInhba binding on compound microarray – biochemical, small-molecule microarray, 635/667 nm fluorescence, primary screen (AID 1148).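 Also: score merges 667nm spot fluorescence with signal-to-noise for antibody binding to printed compounds.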 To be noted: higher = more signal.
Test [18] concerns the target Torsin-1A (Homo sapiens) (UniProt O14656). The experiment in a line: TOR1A wild-type binding on microarray – cell lysate, small-molecule microarray, lysate, 635/667 nm, primary screen (AID 1149). The settings on record: COS7 hTOR1A-WT lysate, 635 nm fluorescence, higher = more signal.
The target is the same in test [19]. The experiment in a line: torsin A mutant lysate binding on microarrays – cell lysate, small-molecule microarray, COS7 lysate, 635/667 nm fluorescence, primary screen (AID 1150).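 Also: score pools 667 nm emission and signal to noise measuring lysate protein binding.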 The settings on record: COS7 hTOR1A mutant lysate, 635 nm fluorescence, higher = more signal.
Test [20] relates to Sonic hedgehog protein (Shh). Description: Sonic hedgehog microarray binding compounds – biochemical, small-molecule microarray, 635/667 nm fluorescence, primary screen (AID 1151).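 Also: Shh protein binding to compounds spotted on small-molecule microarray slides; score combines spot fluorescence intensity with signal-to-noise across triplicate slides.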 The settings on record: 635 nm fluorescence, higher = more signal.

Here are results for five compounds from PubChem BioAssay.

Activity calls are given as the source filed them. Unless noted, no rule for the calls is given here.

Chain of Fibroblast growth factor 2 (Homo sapiens) (P09038 whole entry, looked up): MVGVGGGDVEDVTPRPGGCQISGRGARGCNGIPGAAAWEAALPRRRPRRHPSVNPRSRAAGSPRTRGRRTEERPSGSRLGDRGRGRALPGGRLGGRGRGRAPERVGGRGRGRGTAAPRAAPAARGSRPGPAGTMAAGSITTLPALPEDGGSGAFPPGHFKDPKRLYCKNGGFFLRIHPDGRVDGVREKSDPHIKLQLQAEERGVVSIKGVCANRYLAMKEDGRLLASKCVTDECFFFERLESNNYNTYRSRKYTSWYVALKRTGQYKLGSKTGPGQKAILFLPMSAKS
Chain of Torsin-1A (Homo sapiens) (O14656 whole entry, looked up): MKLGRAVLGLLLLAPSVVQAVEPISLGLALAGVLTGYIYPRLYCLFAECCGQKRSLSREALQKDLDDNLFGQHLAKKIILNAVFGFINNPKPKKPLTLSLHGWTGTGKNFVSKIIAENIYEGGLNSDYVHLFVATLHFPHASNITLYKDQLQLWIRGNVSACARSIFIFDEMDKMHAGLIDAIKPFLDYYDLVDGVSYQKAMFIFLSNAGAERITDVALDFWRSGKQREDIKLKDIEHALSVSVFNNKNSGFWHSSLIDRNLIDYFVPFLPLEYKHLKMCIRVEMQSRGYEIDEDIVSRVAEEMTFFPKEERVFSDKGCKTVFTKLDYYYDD

For `CCOC(=O)C=Cc1ccccc1O`, the composite z-score in test [1] is 0.712; in test [2], 0.923; in test [3], -0.0156; in test [4], 0.881; in [5] it was 0.79; in test [6], 0.292. Moreover, the composite z-score in test [8] came out at 0.175; in test [9] it was 0.404; in test [11], 0.0265; in [16] it was 0.486; in test [17], 0.0051; in test [18], 0.399. In addition, the figures for the composite z-score in test [19] and in test [20] were 0.146 and 0.158, respectively. The z-score in [7] was -1.47; in test [10], -0.532 (inactive); in test [12], -4.76 (inactive); in test [13], -0.203 (inactive); in test [14] it was -0.471 (inactive); in [15], -0.586 (inactive).

In the case of `Cc1ccccc1C(O)C1C=CC2C(=O)N(c3ccccc3)C(=O)C2N1Nc1ccc([N+](=O)[O-])cc1` (stereo not given), the composite z-score in test [1] came out at 1.48; in test [2] it was 1.21; in [3], 0.533; in [4], 1.01; in test [5], 1.23; in test [6], 1.06. Also, the composite z-score in [8] is 0.0122; in [9] it was 0.515; in [11] it was -0.0078; in test [16] it was 1.77; in test [17] it was 0.3; in test [18], 0.992. For the same compound, the composite z-score in test [19] stood at 0.593; in test [20], 0.176. Moreover, the z-score was -0.752 in test [7]; 1.18 (inactive) in test [10]; -0.52 (inactive) in [12]; -0.35 (inactive) in [13]; 0.78 (inactive) in [14]; 0.598 (inactive) in test [15].

Regarding `COc1ccc(C(O)C2C=CC3C(=O)N(c4ccccc4)C(=O)C3N2Nc2ccccc2F)cc1` (stereo not given), the composite z-score in [1] is 2.35; in [2] it was 1.18; in test [3] it was 0.616; in [4], 0.918; in [5], 0.244; in test [6], -0.276. Moreover, the composite z-score in test [8] was -0.2; in test [9] it was 0.265; in [11] it was 0.0178; in [16], 0.316; in [17] it was 1.52; in test [18] it was 0.216. Moreover, the composite z-score turned out to be 0.732 in test [19] and 0.379 in test [20]. The z-score is -0.652 in test [7]; 1.31 (inactive) in [10]; -0.0475 (inactive) in [12]; -0.749 (inactive) in test [13]; -0.228 (inactive) in test [14]; 0.604 (inactive) in test [15].

Take `NC(=O)[C@@H]1[C@H]2C(=O)O[C@H](c3ccccc3)[C@H](c3ccccc3)N2[C@H](c2ccc(OCCO)cc2)[C@@]12C(=O)Nc1ccc(C#CCCO)cc12`: the composite z-score in test [1] stood at 2.24; in [2] it was 0.988; in test [3] it was 0.215; in [4], 0.639; in [5] it was 0.89; in test [6], 0.396. Besides, the composite z-score in test [8] is -0.143; in [9] it was 0.659; in test [11] it was 0.257; in [16], 0.958; in test [17], -0.0736; in test [18] it was 0.632. The figures for the composite z-score in test [19] and in [20] were -0.565 and 0.0995, respectively. The z-score in [7] was -0.399; in [10], -2.01 (inactive); in [12], -0.952 (inactive); in [13], -0.807 (inactive); in [14] it was -0.0515 (inactive); in test [15], -0.195 (inactive).

For the compound `COCCCNC(=O)[C@@]1(Sc2ccc(C)cc2)CC(=O)N(C(C)C)[C@@H]1c1ccc(CO)cc1I`, the composite z-score is -0.578 in test [1]; 0.569 in [2]; -0.0285 in test [3]; -0.491 in [4]; -0.035 in test [5]; -0.335 in test [6]. Also, the composite z-score in [8] is -0.21; in test [9], 0.271; in [11], -0.0469; in test [16], -0.671; in [17], -0.0762; in test [18] it was 0.154. In addition, the composite z-score in [19] was 1.18; in [20] it was -0.005. For the same compound, the z-score is -0.0858 in test [7]; 0.805 (inactive) in [10]; -4.86 (inactive) in test [12]; -0.96 (inactive) in test [13]; 0.0655 (inactive) in test [14]; 1.35 (inactive) in test [15].
